The target of experiment [1] is Albumin (Bos taurus) (UniProt P02769). In words: bovine serum albumin binders on microarray, profiling panel, artefact control for SMM control protein annotation, biochemical, small-molecule microarray, Alexa647 label, 635/667 nm fluorescence (AID 1118).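 Note: score merges 667 nm emission intensity and signal-to-noise per printed compound spot.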 Particulars: BSA-A647 binding, fluorescence 635 nm, higher = more signal.
Experiment [2] can be described thus: small-molecule microarray binders of probe aXIP, primary screen, biochemical, NeuroSMM set, 635/667 nm fluorescence (AID 1119).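 Note: probe is the protein aXip251-270 applied at 1 µg/mL to compound-printed slides; binding of probe to printed compounds measured as 667 nm fluorescence plus signal to noise.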 Particulars: higher = more signal, called active from +8 up or from −8 down.
Experiment [3] is described as follows: small-molecule binders of probe aNOTCH3, primary screen, biochemical, small-molecule microarray, 635/667 nm fluorescence (AID 1120).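 Note: probe is a biotin-tagged antibody raised against NOTCH3 rather than NOTCH3 protein; score merges spot fluorescence near 667 nm with spot signal to noise.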 The note with it: higher = more signal.
Experiment [4] is described as follows: small-molecule binders of probe aNOTCH2, primary screen, biochemical, small-molecule microarray, 635/667 nm fluorescence (AID 1121).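 Note: score merges feature fluorescence read at 667 nm with its signal to noise.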 Particulars: higher = more signal.
The target in experiment [5] is Carbonic anhydrase 2 (Homo sapiens) (UniProt P00918). Description: CAII small-molecule binders, profiling panel, biochemical, small-molecule microarray, Alexa647-labelled CAII (AID 1122). Particulars: CAII-A647 binding fluorescence, higher = more signal.
Experiment [6] in a line: COS7 lysate on small-molecule microarray, probe aHis, 635 nm (AID 1123).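 Note: z-score combines 667nm fluorescence intensity with signal-to-noise per printed compound spot.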 Particulars: COS7 cell lysate, fluorescence, higher = more signal.
Experiment [7] in a line: compound binding in COS7 lysate, probe aLAP1, primary screen, cell lysate, small-molecule microarray (AID 1124).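 Note: lysate comes from COS7 cells expressing LAP1 and is applied at 0.3 µg/mL; score merges spot fluorescence near 667 nm with signal-to-noise over triplicate slides.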 The note with it: probe aLAP1, fluorescence, higher = more signal.
Experiment [8] deals with Sam68 (KHDRBS1). In words: Sam68 small-molecule binders, primary screen, biochemical, small-molecule microarray, 635 nm fluorescence (AID 1125).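 Note: score merges 667 nm channel intensity with signal to noise over triplicate slides.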 Particulars: small-molecule microarray binding, higher = more signal.
The subject of experiment [9] is Chordin-like protein 2 (CHRDL2). In words: CHRDL2 small-molecule binders, primary screen, biochemical, small-molecule microarray, 635 nm fluorescence (AID 1126).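 Note: printed compound slides probed with Chrdl2 protein at 4 µg/mL for 1 h at 4 C; score merges 667 nm emission intensity with signal to noise over three replicate slides.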 Particulars: small-molecule microarray binding, fluorescence 635 nm; higher = more signal.
For experiment [10], the target named is Concanavalin-A (Canavalia ensiformis) (UniProt P02866). Description: ConA small-molecule binders, primary screen, artefact control for SMM control protein annotation, biochemical, small-molecule microarray, Alexa647 label, 635 nm (AID 1127).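 Note: z combines 667 nm emission intensity with signal-to-noise across three replicate slides.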 Particulars: ConA-A647 binding fluorescence, higher = more signal.
Sequence of Concanavalin-A (Canavalia ensiformis) (P02866 whole entry, looked up): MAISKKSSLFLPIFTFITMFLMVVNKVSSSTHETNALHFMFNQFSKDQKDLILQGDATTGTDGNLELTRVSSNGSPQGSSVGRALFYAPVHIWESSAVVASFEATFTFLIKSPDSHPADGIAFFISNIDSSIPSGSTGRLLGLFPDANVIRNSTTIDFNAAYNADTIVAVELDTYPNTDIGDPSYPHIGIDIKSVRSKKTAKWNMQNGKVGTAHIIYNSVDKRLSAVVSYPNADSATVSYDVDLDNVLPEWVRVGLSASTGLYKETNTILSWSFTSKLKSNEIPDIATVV
A short description of experiment [11]: anti-His antibody binders, primary screen, artefact control for SMM control protein annotation, biochemical, small-molecule microarray, 635 nm fluorescence (AID 1128).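 Note: score merges feature fluorescence with signal-to-noise for each printed compound spot.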 The note with it: anti-His Alexa647 antibody binding, higher = more signal.
Experiment [12] deals with Human papillomavirus type 1a E7 protein (residues 1-88). Description: HPV1a E7 small-molecule binders, primary screen, biochemical, small-molecule microarray, residues 1-88, 635 nm (AID 1129). The note with it: small-molecule microarray binding, fluorescence 635 nm; higher = more signal.
The target of experiment [13] is Focal adhesion kinase 1 (Homo sapiens) (UniProt Q05397). Description: small-molecule microarray binders of FAK, primary screen, biochemical, 635/667 nm fluorescence, BSA, DTT (AID 1130).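 Note: composite of spot emission at 667 nm and signal to noise over triplicate slides.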 The note with it: PTK2 binding, 635 nm fluorescence, higher = more signal.
Sequence of Focal adhesion kinase 1 (Homo sapiens) (Q05397 whole entry, looked up): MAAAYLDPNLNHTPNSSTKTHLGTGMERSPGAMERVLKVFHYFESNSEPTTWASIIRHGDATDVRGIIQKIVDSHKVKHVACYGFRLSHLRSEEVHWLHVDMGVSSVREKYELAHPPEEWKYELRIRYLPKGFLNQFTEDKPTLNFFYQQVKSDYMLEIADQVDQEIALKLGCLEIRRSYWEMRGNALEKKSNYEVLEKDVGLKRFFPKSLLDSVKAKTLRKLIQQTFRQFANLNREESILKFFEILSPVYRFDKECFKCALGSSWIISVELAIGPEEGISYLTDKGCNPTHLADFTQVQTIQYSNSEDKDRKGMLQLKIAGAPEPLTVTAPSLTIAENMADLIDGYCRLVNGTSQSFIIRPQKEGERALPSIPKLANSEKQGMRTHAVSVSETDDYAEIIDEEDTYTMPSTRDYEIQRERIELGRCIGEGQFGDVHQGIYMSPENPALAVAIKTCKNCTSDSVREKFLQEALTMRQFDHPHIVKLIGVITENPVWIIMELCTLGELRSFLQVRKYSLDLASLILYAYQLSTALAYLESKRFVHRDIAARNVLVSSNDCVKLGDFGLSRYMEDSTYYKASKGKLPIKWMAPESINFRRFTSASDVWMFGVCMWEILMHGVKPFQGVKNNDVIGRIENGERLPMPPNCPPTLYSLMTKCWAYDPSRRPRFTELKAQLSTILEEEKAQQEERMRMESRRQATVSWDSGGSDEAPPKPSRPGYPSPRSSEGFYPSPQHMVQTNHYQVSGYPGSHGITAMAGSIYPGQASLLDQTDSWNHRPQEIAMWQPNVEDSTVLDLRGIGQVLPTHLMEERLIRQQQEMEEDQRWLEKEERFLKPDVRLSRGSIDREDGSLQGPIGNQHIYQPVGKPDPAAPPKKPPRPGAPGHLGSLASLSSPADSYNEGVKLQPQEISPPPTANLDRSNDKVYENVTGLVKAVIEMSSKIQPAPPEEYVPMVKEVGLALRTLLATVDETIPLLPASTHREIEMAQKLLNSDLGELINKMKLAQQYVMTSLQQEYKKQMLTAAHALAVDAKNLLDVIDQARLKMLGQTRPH
Experiment [14] has as its system Fibrinogen (Alexa647-labelled). In words: fibrinogen binders on compound microarrays, profiling panel, artefact control for SMM control-protein annotation, biochemical, small-molecule microarray, 635/667 nm fluorescence (AID 1131).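 Note: z-score merges 667 nm fluorescence with per-spot signal-to-noise over triplicate slides.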 Particulars: fibrinogen-A647 binding fluorescence, higher = more signal.
Experiment [15] has as its target Follistatin (Homo sapiens) (UniProt P19883). Description: follistatin binders on small-molecule microarrays, primary screen, biochemical, small-molecule microarray, 635/667 nm fluorescence (AID 1132). The note with it: FST binding, 635 nm fluorescence, higher = more signal.
The target of experiment [16] is Fibroblast growth factor 2 (Homo sapiens) (UniProt P09038). In words: FGF2 binders on small-molecule microarrays, primary screen, biochemical, small-molecule microarray, 635/667 nm fluorescence (AID 1133). The note with it: small-molecule microarray binding, FGF2, fluorescence 635/667; higher = more signal.
Sequence of Fibroblast growth factor 2 (Homo sapiens) (P09038 whole entry, looked up): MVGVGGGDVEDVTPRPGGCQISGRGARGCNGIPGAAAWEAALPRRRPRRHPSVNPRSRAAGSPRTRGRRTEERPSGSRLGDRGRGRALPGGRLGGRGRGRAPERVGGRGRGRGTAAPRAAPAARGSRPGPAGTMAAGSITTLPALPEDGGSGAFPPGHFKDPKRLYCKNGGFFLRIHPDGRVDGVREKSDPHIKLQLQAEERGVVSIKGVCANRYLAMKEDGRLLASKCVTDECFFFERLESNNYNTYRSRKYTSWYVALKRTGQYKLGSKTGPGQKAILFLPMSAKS
The nature of experiment [17]: mitochondrial membrane potential change in A549 cells, profiling panel, cell-based, JC-1 fluorescence, basal, 24 h, 100 nL (AID 1138).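 Note: A549 lung adenocarcinoma cells under basal conditions with no added stimulus; test concentration not given here.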 The note with it: higher = more signal.
Experiment [18] relates to Lefty1. Description: Lefty1 binders on small-molecule microarrays, primary screen, biochemical, small-molecule microarray, 635/667 nm fluorescence (AID 1139). The note with it: small-molecule microarray binding, fluorescence 635/667; higher = more signal.
In experiment [19] the test system is wheat germ agglutinin (Triticum aestivum), Alexa647-labelled. Description: wheat germ agglutinin binders on compound microarrays, profiling panel, artefact control for SMM control-protein annotation, biochemical, small-molecule microarray, 635/667 nm fluorescence (AID 1140).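 Note: score merges 667 nm feature emission with signal to noise over triplicate slides.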 Particulars: WGA-A647 binding, 635 nm fluorescence, higher = more signal.
Experiment [20] addresses Luciferin 4-monooxygenase (Photinus pyralis) (UniProt P08659). In words: firefly luciferase enzyme inhibitors, primary screen, biochemical, luminescence, purified enzyme, 2006 set (AID 1141).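 Note: cell-free assay with purified firefly luciferase at 100 ng per well in PBS; test concentration not given here.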 Particulars: SteadyGlo luminescence, 30 min, higher = more signal, called active from +8 up or from −8 down.

The source made the active and inactive calls.

Sequence of Albumin (Bos taurus) (P02769 whole entry, looked up): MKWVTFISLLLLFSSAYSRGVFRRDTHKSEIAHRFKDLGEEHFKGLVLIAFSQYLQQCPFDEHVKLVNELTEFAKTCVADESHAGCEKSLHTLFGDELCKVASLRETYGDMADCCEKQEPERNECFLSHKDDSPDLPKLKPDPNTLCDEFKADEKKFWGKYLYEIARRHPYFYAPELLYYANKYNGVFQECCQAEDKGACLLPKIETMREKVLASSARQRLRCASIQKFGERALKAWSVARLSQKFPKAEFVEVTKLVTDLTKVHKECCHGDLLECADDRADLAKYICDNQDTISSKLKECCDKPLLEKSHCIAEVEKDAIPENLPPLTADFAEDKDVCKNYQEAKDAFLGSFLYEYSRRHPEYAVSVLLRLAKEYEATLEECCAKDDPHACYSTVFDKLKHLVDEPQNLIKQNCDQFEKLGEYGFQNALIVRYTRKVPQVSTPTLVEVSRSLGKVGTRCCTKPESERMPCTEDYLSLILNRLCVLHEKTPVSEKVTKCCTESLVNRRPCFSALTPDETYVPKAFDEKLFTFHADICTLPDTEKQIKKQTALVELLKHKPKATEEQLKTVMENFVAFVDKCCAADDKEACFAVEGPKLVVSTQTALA
Sequence of Luciferin 4-monooxygenase (Photinus pyralis) (P08659 whole entry, looked up): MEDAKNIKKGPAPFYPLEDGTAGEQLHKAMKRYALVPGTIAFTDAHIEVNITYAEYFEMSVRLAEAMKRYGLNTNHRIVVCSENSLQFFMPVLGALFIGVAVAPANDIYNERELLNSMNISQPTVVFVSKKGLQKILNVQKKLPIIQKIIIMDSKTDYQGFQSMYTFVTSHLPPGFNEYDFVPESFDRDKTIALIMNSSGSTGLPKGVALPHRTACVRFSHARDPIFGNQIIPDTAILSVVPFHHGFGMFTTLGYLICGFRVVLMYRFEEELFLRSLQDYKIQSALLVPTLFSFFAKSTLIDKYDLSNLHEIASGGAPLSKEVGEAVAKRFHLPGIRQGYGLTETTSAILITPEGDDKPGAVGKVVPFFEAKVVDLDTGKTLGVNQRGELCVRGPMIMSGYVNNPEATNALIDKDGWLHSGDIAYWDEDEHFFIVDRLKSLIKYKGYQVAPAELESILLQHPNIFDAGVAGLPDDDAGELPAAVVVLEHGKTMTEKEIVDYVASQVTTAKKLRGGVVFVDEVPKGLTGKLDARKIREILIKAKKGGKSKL
Sequence of Follistatin (Homo sapiens) (P19883 whole entry, looked up): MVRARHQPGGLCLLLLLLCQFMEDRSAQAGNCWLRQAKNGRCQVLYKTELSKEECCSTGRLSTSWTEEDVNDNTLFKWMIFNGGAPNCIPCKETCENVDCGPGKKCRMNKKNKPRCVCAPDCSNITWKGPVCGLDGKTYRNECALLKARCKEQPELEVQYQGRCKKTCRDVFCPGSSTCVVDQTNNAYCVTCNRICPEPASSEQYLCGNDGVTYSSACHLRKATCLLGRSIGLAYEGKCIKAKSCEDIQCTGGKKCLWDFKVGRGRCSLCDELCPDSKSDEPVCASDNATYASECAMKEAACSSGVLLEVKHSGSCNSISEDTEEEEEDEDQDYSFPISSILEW

As to `C#CCN1[C@H](/C=C/C2CC2)[C@H](Cc2ccccc2)OC(=O)[C@@H]1Cc1ccccc1`, the composite z-score in experiment [1] is -0.159; in [3], -0.124; in experiment [4], -0.0759; in experiment [5], 0.2; in [6], 0.24; in experiment [7], 0.092. The composite z-score in experiment [8] stood at 0.257; in [9], 0.509; in experiment [10], 0.0816; in experiment [11] it was 0.924; in [12] it was 0.743; in experiment [13], 0.229. Moreover, the composite z-score was 0.884 in experiment [14]; 0.578 in experiment [15]; 0.242 in experiment [16]; 0.536 in [18]; -0.153 in experiment [19]. In [2], the composite Z-score is -0.95 (inactive). Also, the z-score in experiment [17] was 3.8; in experiment [20] it was -0.373 (inactive).
Regarding `O=C(O)[C@@]1(CCS(=O)(=O)c2ccccc2)N=C(c2ccc(OCCCO)cc2)O[C@H]1c1ccccc1`, the composite z-score in experiment [1] is 0.978; in experiment [3], 0.156; in experiment [4], -0.0331; in [5], 0.864; in [6] it was 2.21; in experiment [7] it was -0.334. For the same compound, the composite z-score in [8] was 1.2; in experiment [9], -0.765; in experiment [10] it was 0.766; in experiment [11] it was 2.65; in [12] it was 0.23; in [13], 0.264. Further, the composite z-score in [14] was 0.993; in experiment [15], 0.265; in [16], -0.761; in experiment [18] it was -0.387; in experiment [19], 0.763. The composite Z-score in experiment [2] is -0.83 (inactive). Besides, the z-score is 0.175 in [17] and -1.56 (inactive) in experiment [20].
In the case of `COC(=O)C(CC#Cc1ccc2c(c1)[C@]1(C(=O)N2)[C@H](c2ccc(O)cc2)N2[C@H](c3ccccc3)[C@H](c3ccccc3)OC(=O)[C@H]2[C@@H]1C(=O)N1CCN(c2ncccn2)CC1)C(=O)OC`, the composite z-score came to 0.518 in experiment [1]; 0.166 in experiment [3]; 0.0669 in [4]; 0.476 in experiment [5]; 2.47 in experiment [6]; 0.415 in experiment [7]. Further, the composite z-score in [8] came out at 1.28; in experiment [9] it was 0.0801; in experiment [10], 1.11; in experiment [11], 3.29; in experiment [12], 1.23; in experiment [13], 0.809. In addition, the composite z-score in experiment [14] worked out at 0.975; in experiment [15], 0.771; in [16], 0.208; in experiment [18], 0.162; in experiment [19] it was 1.2. Also, the composite Z-score in [2] was 0.471 (inactive). Also, the z-score is -0.35 in experiment [17] and -0.078 (inactive) in [20].
Consider `O=C1O[C@H](c2ccccc2)[C@H](c2ccccc2)N2[C@H]1[C@@H](C(=O)N1CCN(c3ncccn3)CC1)[C@]1(C(=O)Nc3ccc(C#CC4=CCCCC4)cc31)[C@H]2c1ccccc1OCCO`, for which the composite z-score in experiment [1] amounted to 0.28; in experiment [3], 0.503; in experiment [4], 0.123; in [5] it was 0.491; in [6] it was 1.88; in [7] it was 1.19. Moreover, the composite z-score turned out to be 1.28 in experiment [8]; 0.646 in [9]; 1.16 in experiment [10]; 1.5 in experiment [11]; 1.18 in [12]; 0.543 in [13]. Also, the composite z-score in experiment [14] is 0.916; in [15], 1.34; in experiment [16], 1.3; in experiment [18] it was 1.16; in experiment [19], 1.07. Further, the composite Z-score in experiment [2] was -0.0798 (inactive). The z-score in experiment [17] was -1.01; in experiment [20], -0.662 (inactive).
Turning to `O=C1NC(=O)C2C1C=CC(C(O)C=Cc1ccc([N+](=O)[O-])cc1)N2Nc1ccc(Cl)cc1Cl` (stereo not given), the composite z-score in experiment [1] was 0.89; in experiment [3], 0.405; in [4] it was 0.39; in [5] it was 0.76; in [6], 2.07; in [7], 1.01. For the same compound, the composite z-score in [8] is 0.756; in experiment [9], 0.397; in experiment [10] it was 0.76; in [11], 1.72; in experiment [12], 1.11; in [13], 0.0716. In addition, the composite z-score was 0.646 in experiment [14]; 1.04 in experiment [15]; -0.18 in experiment [16]; -0.443 in [18]; 0.957 in experiment [19]. For the same compound, the composite Z-score in [2] was 0.541 (inactive). The z-score in experiment [17] is 0.408; in experiment [20] it was -3.39 (inactive).

These data come from PubChem BioAssay.
